# Compound activity as filed in PubChem BioAssay.
# Compounds with a hit are over-represented: about 1.5% of the library has one in this group of screens.
# VHR inh abs – VHR1 phosphatase inhibitors, primary screen, biochemical, absorbance, uHTS; Dual specificity protein phosphatase 3 (Homo sapiens), P51452; AID 1654, 2009; inhibition, % at 13.3 µM; 290,000 compounds, 0.52% hits; recombinant VHR phosphatase, pNPP absorbance; in the data active = inhibition above about 50%
# Target sequence (P51452 whole entry, looked up): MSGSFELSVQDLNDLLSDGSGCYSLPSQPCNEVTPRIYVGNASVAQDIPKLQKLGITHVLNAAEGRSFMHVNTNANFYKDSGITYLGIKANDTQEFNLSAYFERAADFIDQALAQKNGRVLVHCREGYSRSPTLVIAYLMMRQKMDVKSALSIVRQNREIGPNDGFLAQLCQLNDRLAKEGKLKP
# SARS 3CLpro inh-1 – SARS-CoV 3CLpro protease inhibitors, primary screen, biochemical, quenched FRET; Replicase polyprotein 1ab (Severe acute respiratory syndrome coronavirus), P0C6X7; recombinant SARS-CoV 3CLpro, quenched FRET peptide cleavage; inhibition, % at 6 µM; 290,000 compounds, 0.14% hits; AID 1706, 2009; in the data active = inhibition above about 12%
# Mtb hypoxia inh – PubChem AID 1159583; M. tuberculosis hypoxia-regulated fluorescent reporter, fluorescence; fluorescence inhibition, % (no concentration beside the values); 300,000 compounds, 0.1% hits; in the data active = fluorescence inhibition mostly above about 23%, no sharp cut-off; inactive = mostly below about 17%
# PrPC surface inh – inhibitors of human cell surface prion protein PrPC, primary screen, cell-based, TR-FRET. Major prion protein (Homo sapiens), P04156. TR-FRET read-out. inhibition, % at 13.8 µM. 370,000 compounds, 0.43% hits. AID 720596, 2013; in the data active = inhibition above about 24%; also: 0% = median of the test wells and 100% = reference compound wells
# PrP 5UTR inh – inhibition of PrP 5' UTR reporter expression; cell-based PrP 5' UTR mRNA reporter, plate reader; inhibition, % (no concentration beside the values); 340,000 compounds, 0.35% hits; in the data active = inhibition above about 52%; also: 0 = median of the neutral control wells
# MazF activator – activators of E. coli MazEF toxin-antitoxin RNase, primary screen, biochemical, fluorescence, uHTS | FAM/BHQ RNA-DNA oligo cleavage fluorescence, 5 h | 350,000 compounds, 0.32% hits | activation, % at 20 µM; in the data active = activation above about 50%
# Target sequence (P0AE70 whole entry, looked up): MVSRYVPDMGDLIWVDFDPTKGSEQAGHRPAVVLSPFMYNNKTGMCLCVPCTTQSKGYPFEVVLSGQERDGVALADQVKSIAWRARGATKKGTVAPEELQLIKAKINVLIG
# SARS 3CLpro inh-2 – confirmation of SARS coronavirus 3C-like protease inhibitors, retest, confirmation, biochemical; QFRET protease activity assay, 3CLpro; inhibition, % at 6 µM; 380 compounds, 36% hits; shares compounds with SARS 3CLpro inh-1; in the data active = inhibition above about 13%
# An asterisk follows results filed as active; . = no result shown.
SMILES,VHR inh abs,SARS 3CLpro inh-1,Mtb hypoxia inh,PrPC surface inh,PrP 5UTR inh,MazF activator,SARS 3CLpro inh-2
O=C(NCC1CCOCC1)c1cc(COc2cccc(C(F)(F)F)c2)on1,-36.6,7.7,2.4,3.2,-12.0,-5.4,.
CCCCCC(=O)Nc1cccc(C2=NOC3(C2)CC(C(N)=O)N(C(=O)c2ccccc2C(=O)c2ccccc2)C3)c1 (stereo unspecified),.,.,0.1,.,.,.,.
CC(=O)OC1CC[C@@]2(C)C(CCC3C2CC[C@@]2(C)C3CC2C(C)(C)O)C1 (stereo partly specified),.,.,4.4,.,.,.,.
COC(=O)c1ccc(OC(=O)CN2C(=O)c3ccccc3C2=O)cc1,-15.8,14.9*,12.1,-5.1,-10.4,-3.0,13.7*
COc1cc(NC(=O)c2cc(Cl)nnc2Cl)cc(OC)c1OC,20.4,22.2*,-6.8,-11.2,-6.8,-0.6,6.2
Cc1cc(=O)oc2cc(OC(=O)c3ccco3)ccc12,-14.5,28.9*,8.4,3.7,-12.1,2.9,70.0*
C/C(C=NNC(=O)c1cc(-c2cccnc2)nc2c1c(C)nn2-c1ccccc1)=C\c1ccccc1,.,.,2.3,.,.,.,.
Cc1ccc(SC2=C(Sc3ccc(C)cc3)C(=O)c3ccccc3C2=O)cc1,4.9,5.7,2.6,-1.7,-13.1,5.1,4.9
COC(=O)[C@]12C[C@H](CC(=O)N3CCN(C(=O)c4ccco4)CC3)C(=O)N(CCC3=CCCCC3)C1=C[C@H](C(C)C)O[C@@H]2C1CC1,.,.,.,-0.1,.,.,.
O=C(COC(=O)[C@H](Cc1c[nH]c2ccccc12)NC(=O)c1ccc(Cl)cc1)Nc1ccc2c(c1)OCO2,-0.2,0.6,-0.8,-1.7,-24.6,9.7,.
Cc1ccc(Nc2nc(N)c([N+](=O)[O-])c(N3CCOCC3)n2)cc1C,5.7,12.8*,3.8,-21.2,-3.8,4.9,-3.6
Cn1ccsc1=NC(=O)Nc1cccc(Cl)c1,.,.,5.9,.,.,.,.
CCC(C)(C)NC(=O)C(c1cccn1C)N(C(=O)Cn1nnc2ccccc21)c1ccc(NC(C)=O)cc1 (stereo unspecified),10.3,45.9*,-12.0,0.5,-19.0,7.2,50.4*
Cc1ccc(C2C3=C(CC(C)(C)CC3=O)Nc3onc(C)c32)cc1 (stereo unspecified),-6.4,14.9*,.,6.6,-3.3,7.0,-3.5
O=c1oc2ccc3ccccc3c2cc1-c1nnc(-c2ccccc2)o1,11.3,-4.7,.,-0.9,5.7,14.2,.
CCN(CC)C(=O)Cn1cc(/C=C2\C(=O)NC(=O)N(c3ccccc3F)C2=O)c2ccccc21,15.5,16.8*,9.6,5.0,-26.2,-614.7,22.7*
O=C(/C=C/c1ccccc1)N(Cc1cccc(Cl)c1)C1CCS(=O)(=O)C1 (stereo unspecified),2.5,2.1,-6.4,1.0,-8.8,-13.7,.
O=C(NCc1ccco1)C(c1cccs1)N(Cc1ccccc1)C(=O)Cn1nnc2ccccc21 (stereo unspecified),14.7,20.3*,.,1.0,-19.5,1.6,28.7*
Cc1ccccc1NC1=C/C(=N\S(=O)(=O)c2ccc(C(=O)O)cc2)c2ccccc2C1=O,22.4,15.8*,-0.2,-23.9,-87.6,-20.0,10.3
COc1cccc(CNC(=O)Cn2ccc3cc(S(=O)(=O)N4CCCC4)ccc32)c1,17.8,-2.8,-9.7,-3.2,-36.0,-4.3,.
CCCCOc1ccc(C(=O)Oc2cccnc2)cc1,16.5,19.3*,-1.2,-0.5,-8.6,0.6,14.1*
C=CCNc1nc(N)c(C(=O)Nc2cc(C)on2)s1,-4.7,6.5,3.1,-6.5,-83.9,3.0,.
CC1(C)c2[nH]c3ccccc3c2CC2C(=O)N(Cc3ccco3)C(=O)N21 (stereo unspecified),.,.,-2.7,.,.,.,.
O=C(CCNC(=O)OCc1ccccc1)NC1CCCCC1,-3.8,-0.4,15.3,-0.1,-9.2,2.2,.
Cc1ccc(-n2nnnc2SCC(=O)NC(C(=O)O)(c2ccccc2)c2ccccc2)cc1C,-4.6,14.2*,-6.9,-3.8,-9.7,1.2,4.2
SMILES,VHR inh abs,SARS 3CLpro inh-1,Mtb hypoxia inh,PrPC surface inh,PrP 5UTR inh,MazF activator,SARS 3CLpro inh-2
COc1ccc(C=Nn2cnc3c([nH]c4ccccc43)c2=O)cc1COc1ccccn1,.,.,-13.4,.,.,.,.
O=C(N/N=C/c1cccc(O)c1)c1cc(-c2ccc3c(c2)OCO3)n[nH]1,29.8,-5.3,.,5.3,-7.1,19.7,.
CCc1cc(C(=O)c2ccc(C)cc2)c(NC(=O)CCl)s1,-4.5,19.5*,16.5,-12.8,-27.7,-3.6,44.2*
CC(C)n1cc(C=NNC(=O)COc2cccc3cccnc23)c2ccccc21,.,.,1.5,.,.,.,.
O=C(NC(CO)Cc1ccccc1)c1ccco1 (stereo unspecified),.,.,13.0,.,.,.,.
COc1ccc(N(CC(=O)Nc2cccc(C(F)(F)F)c2)S(=O)(=O)c2c(C)[nH]c(=O)[nH]c2=O)cc1,-3.6,6.7,-0.9,0.3,-13.9,-1.9,.
Cc1cccc(CN2CCN(C(=O)CCl)CC2)c1,18.1,16.0*,24.5,-4.1,-15.2,4.4,46.6*
O=C(O)c1ccc(Nc2cc(Cl)c3nonc3c2[N+](=O)[O-])cc1,21.9,5.6,.,-42.5,-13.3,5.1,.
CCn1c(CNC(=O)C2CCCCC2)cc2ccccc21,30.0,8.0,8.5,9.2,-24.5,-2.3,.
COc1ccc(S(=O)(=O)c2c(O)c3ccc(C(=O)Nc4cccc(F)c4)cc3[nH]c2=O)cc1,-7.2,12.8*,6.7,-1.5,-18.5,3.5,5.3
Cc1cccc(-n2nc(C)c3c(C(=O)O)cc(-c4cccs4)nc32)c1,-15.4,12.7*,2.1,8.7,-17.8,6.8,7.9
O=C(CN1CCOCC1)NN=Cc1cc2ccccc2nc1Cl,.,.,3.3,.,.,.,.
COc1cccc(CNC(=O)CN(c2ccc(C(C)C)cc2)S(=O)(=O)c2c(C)noc2C)c1,-10.2,15.0*,2.5,-3.4,-11.5,-0.2,1.7
N#CCCN(C(=O)CON=Cc1cccc([N+](=O)[O-])c1)c1ccccc1,.,.,15.4,.,.,.,.
COCCn1c(SCC(=O)N2CC(=O)Nc3ccccc32)nc2ccccc2c1=O,6.3,-0.9,11.4,-2.5,-14.8,-2.6,.
O=C(NCc1ccco1)C(c1ccco1)N(Cc1cccs1)C(=O)Cn1nnc2ccccc21 (stereo unspecified),-13.9,14.2*,5.4,0.9,-10.3,-13.9,9.6
COCCNC(=O)C(c1ccc(C)o1)N(C(=O)Cn1nnc2ccccc21)c1ccccc1 (stereo unspecified),4.3,13.8*,-5.2,1.4,-19.8,0.0,3.6
Cc1cccc(N2CCN(C(=O)CCn3c(=O)[nH]c4ccccc4c3=O)CC2)c1C,33.9,1.7,9.7,-0.2,-9.2,3.4,.
O=C1C2C(c3ccccc3)C=CC(c3ccccc3)C2C(=O)N1c1cccnc1 (stereo unspecified),14.7,19.6*,5.6,-4.6,-19.9,-5.0,69.9*
COCCNC(=O)C(c1ccccc1)N(Cc1cccs1)C(=O)Cn1nnc2ccccc21 (stereo unspecified),8.6,23.0*,.,4.0,-4.0,5.3,21.2*
CCOC(=O)c1oc2nc(CC(C)C)c3c(c2c1N)CCCC3,3.5,13.3*,13.8,-5.7,-9.6,14.3,3.1
CCOC(=O)c1c(C)n(S(=O)(=O)c2ccc(C)cc2)c2ccc(O)c(C(=O)O)c12,31.7,13.0*,5.8,-1.2,-13.2,-2.0,1.3
